Results published in PubChem BioAssay AID1159580 (chemical genetic matrix, 2015).
Out of some 5,500 compounds screened, about 2,000 (36%) were called active. Roughly 18% stayed inconclusive and do not appear here. Some of the results follow. Unmarked numbers belong to inactive results. Rule as the data show it: active = normalized growth mostly below about 0.91 (no sharp cut-off); inconclusive = no clear call, values can overlap the other calls; inactive = mostly above about 0.92.

Assay: chemical genetic growth profiling, strain panel (AID 1159580);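 also: tested at 20 µM; growth read once vehicle control cultures reached saturation at 30 °C; 1 = growth at the plate median or of vehicle wells; lower values mean less growth of the strain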
Conditions: S. cerevisiae deletion strains, growth OD
[1] = locus YAL040C, strain CLN3, stronger effect = lower value
[2] = locus YCL061C, strain MRC1 (second series), stronger effect = lower value
[3] = locus YDR363W, strain ESC2, stronger effect = lower value
[4] = locus YER002W, strain NOP16, stronger effect = lower value
[5] = locus YGR078C, strain PAC10, stronger effect = lower value
[6] = locus YGR229C, strain SMI1, stronger effect = lower value
[7] = locus YNL175C, strain NOP13, stronger effect = lower value
[8] = locus YNL197C, strain WHI3, stronger effect = lower value
[9] = locus YNL224C, strain SQS1, stronger effect = lower value
[10] = locus YNL322C, strain KRE1, stronger effect = lower value
[11] = locus YOR083W, strain WHI5 (second series), stronger effect = lower value
[12] = locus YDR150W, strain NUM1, stronger effect = lower value
[13] = locus YHR030C, strain SLT2, stronger effect = lower value
[14] = locus YJR075W, strain HOC1, stronger effect = lower value
[15] = locus YMR263W, strain SAP30, stronger effect = lower value
[16] = locus YMR307W, strain GAS1, stronger effect = lower value
[17] = locus YPL241C, strain CIN2, stronger effect = lower value

`CC(/C=C/c1cccc(Oc2ccc(F)cc2)c1)N(O)C(N)=O` (stereo unspecified) showed a normalized growth [1] of 0.991, a normalized growth [2] of 0.994 and a normalized growth [3] of 0.987. It also gave a normalized growth [4] of 1.01, a normalized growth [5] of 1.01 and a normalized growth [6] of 1. For the same compound, the normalized growth [7] was 1, the normalized growth [8] was 0.971 and the normalized growth [9] was 0.984. For the same compound, the normalized growth [10] was 1.01 and the normalized growth [11] was 0.966.
Work on `Clc1ccc(C2=CSC3=NCCCN23)cc1` yielded a normalized growth (locus YAL013W, strain DEP1, stronger effect = lower value) of 0.997, a normalized growth (locus YBR229C, strain ROT2, stronger effect = lower value) of 1.02 and a normalized growth (locus YDL101C, strain DUN1, stronger effect = lower value) of 0.993. For the same compound, the normalized growth [12] was 0.959, the normalized growth (locus YEL061C, strain CIN8, stronger effect = lower value) was 1 and the normalized growth [5] was 0.992. It also gave a normalized growth [6] of 1.01, a normalized growth [13] of 0.986 and a normalized growth (locus YHR087W, strain rtc3, stronger effect = lower value) of 0.994. For the same compound, the normalized growth (locus YJR043C, strain POL32, stronger effect = lower value) was 0.999, the normalized growth [14] was 0.989 and the normalized growth (locus YLR039C, strain RIC1, stronger effect = lower value) was 0.989. For the same compound, the normalized growth (locus YLR058C, strain SHM2 (second series), stronger effect = lower value) was 1.01, the normalized growth (locus YLR085C, strain ARP6, stronger effect = lower value) was 1.03 and the normalized growth (locus YLR262C, strain YPT6, stronger effect = lower value) was 0.998. It also gave a normalized growth (locus YML094W, strain GIM5, stronger effect = lower value) of 0.993, a normalized growth (locus YMR219W, strain ESC1, stronger effect = lower value) of 1.01 and a normalized growth [15] of 0.986. The normalized growth [16] was 0.982, the normalized growth (locus YNL153C, strain GIM3, stronger effect = lower value) was 0.995 and the normalized growth (locus YNL298W, strain CLA4 (second series), stronger effect = lower value) was 1.04. For the same compound, the normalized growth [10] was 0.999, the normalized growth (locus YNR030W, strain Alg12, stronger effect = lower value) was 1.01 and the normalized growth (locus YPL055C, strain LGE1, stronger effect = lower value) was 1.03. For the same compound, the normalized growth [17] was 1 and the normalized growth (locus YPR135W, strain CTF4, stronger effect = lower value) was 1.02.
With `N=C1Sc2ccccc2C2=NCCCN12` the normalized growth [1] was 1.02, the normalized growth [2] was 1.01 and the normalized growth [12] was 1.04. For the same compound, the normalized growth [3] was 1.01, the normalized growth [4] was 1.04 and the normalized growth [5] was 1.02. For the same compound, the normalized growth [14] was 0.945, the normalized growth [15] was 1.01 and the normalized growth [16] was 0.872 (active). It also gave a normalized growth [7] of 1.04, a normalized growth [8] of 1.02 and a normalized growth [9] of 1.02. The normalized growth [10] was 1.01, the normalized growth [11] was 0.988 and the normalized growth [17] was 1.02.
With `OCCOCCN1CCN(C2=Nc3ccccc3Sc3ccccc32)CC1` the normalized growth (locus YAL021C, strain ccr4, stronger effect = lower value) was 1.01, the normalized growth (locus YAL026C, strain drs2, stronger effect = lower value) was 1 and the normalized growth (locus YAL030W, strain snc1, stronger effect = lower value) was 0.992. For the same compound, the normalized growth (locus YBL061C, strain skt5, stronger effect = lower value) was 1.02, the normalized growth (locus YBR009C, strain hhf1, stronger effect = lower value) was 1.02 and the normalized growth (locus YBR023C, strain chs3, stronger effect = lower value) was 1.01. The normalized growth (locus YBR171W, strain sec66, stronger effect = lower value) was 1, the normalized growth (locus YBR231C, strain swc5, stronger effect = lower value) was 1.01 and the normalized growth (locus YBR279W, strain paf1, stronger effect = lower value) was 1.01. For the same compound, the normalized growth (locus YCL011C, strain gbp2, stronger effect = lower value) was 0.993, the normalized growth (locus YCL016C, strain dcc1, stronger effect = lower value) was 0.997 and the normalized growth (locus YCL069W, strain vba3, stronger effect = lower value) was 1.01. The normalized growth (locus YCR088W, strain abp1, stronger effect = lower value) was 1, the normalized growth (locus YDL005C, strain med2, stronger effect = lower value) was 1 and the normalized growth (locus YDL040C, strain nat1, stronger effect = lower value) was 1. For the same compound, the normalized growth (locus YDR001C, strain nth1, stronger effect = lower value) was 1.01, the normalized growth (locus YDR069C, strain doa4, stronger effect = lower value) was 0.998 and the normalized growth (locus YDR137W, strain rgp1, stronger effect = lower value) was 1. The normalized growth (locus YDR159W, strain sac3, stronger effect = lower value) was 1, the normalized growth (locus YDR195W, strain ref2) was 0.977 and the normalized growth (locus YDR297W, strain sur2, stronger effect = lower value) was 0.993. For the same compound, the normalized growth (locus YDR334W, strain swr1, stronger effect = lower value) was 1.01, the normalized growth (locus YDR335W, strain msn5, stronger effect = lower value) was 1.01 and the normalized growth (locus YDR392W, strain spt3, stronger effect = lower value) was 1.02. The normalized growth (locus YEL003W, strain gim4, stronger effect = lower value) was 1, the normalized growth (locus YEL037C, strain rad23, stronger effect = lower value) was 1.01 and the normalized growth (locus YEL061C, strain CIN8 (second series), stronger effect = lower value) was 1. The normalized growth (locus YER015W, strain faa2, stronger effect = lower value) was 1.01, the normalized growth (locus YER016W, strain bim1, stronger effect = lower value) was 1.01 and the normalized growth (locus YER111C, strain swi4, stronger effect = lower value) was 1.01. For the same compound, the normalized growth (locus YER155C, strain BEM2 (second series), stronger effect = lower value) was 0.993, the normalized growth (locus YFR010W, strain ubp6, stronger effect = lower value) was 1.01 and the normalized growth (locus YGL167C, strain pmr1, stronger effect = lower value) was 1. For the same compound, the normalized growth (locus YGL173C, strain kem1, stronger effect = lower value) was 1, the normalized growth (locus YGL227W, strain vid30, stronger effect = lower value) was 0.989 and the normalized growth (locus YGL240W, strain doc1, stronger effect = lower value) was 0.992. It also gave a normalized growth (locus YGL253W, strain hxk2, stronger effect = lower value) of 1.02, a normalized growth (locus YHR013C, strain ard1, stronger effect = lower value) of 0.982 and a normalized growth (locus YHR027C, strain rpn1, stronger effect = lower value) of 1. The normalized growth [13] was 0.991, the normalized growth (locus YHR079C, strain IRE1, stronger effect = lower value) was 0.994 and the normalized growth (locus YHR142W, strain chs7, stronger effect = lower value) was 1.02. The normalized growth (locus YJL092W, strain hpr5, stronger effect = lower value) was 1.02, the normalized growth (locus YJL095W, strain BCK1 (second series), stronger effect = lower value) was 1 and the normalized growth (locus YJL095W, strain BCK1, stronger effect = lower value) was 0.999. For the same compound, the normalized growth (locus YJL115W, strain asf1, stronger effect = lower value) was 1, the normalized growth (locus YJL129C, strain trk1, stronger effect = lower value) was 1.02 and the normalized growth (locus YJL154C, strain vps35, stronger effect = lower value) was 1.03. The normalized growth (locus YJL164C, strain tpk1, stronger effect = lower value) was 1.01, the normalized growth (locus YJL166W, strain qcr8, stronger effect = lower value) was 1.01 and the normalized growth (locus YJL187C, strain SWE1, stronger effect = lower value) was 1.01. The normalized growth (locus YJR066W, strain TOR1, stronger effect = lower value) was 0.978, the normalized growth (locus YKL160W, strain elf1, stronger effect = lower value) was 1 and the normalized growth (locus YKR026C, strain gcn3, stronger effect = lower value) was 1.02. For the same compound, the normalized growth (locus YKR091W, strain srl3, stronger effect = lower value) was 1.01, the normalized growth (locus YLL001W, strain dnm1, stronger effect = lower value) was 0.996 and the normalized growth (locus YLL026W, stronger effect = lower value) was 1. For the same compound, the normalized growth (locus YLL041C, strain sdh2, stronger effect = lower value) was 1.02, the normalized growth (locus YLR027C, strain aat2, stronger effect = lower value) was 1.01 and the normalized growth (locus YLR113W, strain HOG1, stronger effect = lower value) was 1. It also gave a normalized growth (locus YLR221C, strain rsa3, stronger effect = lower value) of 1, a normalized growth (locus YLR258W, strain gsy2, stronger effect = lower value) of 1.01 and a normalized growth (locus YLR262C, strain YPT6 (second series), stronger effect = lower value) of 1.03. For the same compound, the normalized growth (locus YLR320W, strain mms22, stronger effect = lower value) was 0.981, the normalized growth (locus YLR342W, strain FKS1, stronger effect = lower value) was 1 and the normalized growth (locus YLR357W, strain rsc2, stronger effect = lower value) was 1.01. It also gave a normalized growth (locus YLR370C, strain arc18, stronger effect = lower value) of 1.01, a normalized growth (locus YLR384C, strain iki3, stronger effect = lower value) of 1.01 and a normalized growth (locus YML120C, strain ndi1, stronger effect = lower value) of 1.01. It also gave a normalized growth (locus YMR058W, strain fet3, stronger effect = lower value) of 1.01, a normalized growth (locus YMR125W, strain sto1, stronger effect = lower value) of 1.01 and a normalized growth (locus YMR129W, stronger effect = lower value) of 1.01. For the same compound, the normalized growth (locus YMR205C, strain PFK2, stronger effect = lower value) was 0.994, the normalized growth (locus YMR231W, strain pep5, stronger effect = lower value) was 1 and the normalized growth (locus YNL071W, strain lat1, stronger effect = lower value) was 1. For the same compound, the normalized growth (locus YNL183C, strain NPR1, stronger effect = lower value) was 0.975, the normalized growth (locus YNL209W, strain ssb2, stronger effect = lower value) was 1.01 and the normalized growth (locus YNL248C, strain rpa49, stronger effect = lower value) was 0.977. The normalized growth (locus YNL322C, strain KRE1 (second series), stronger effect = lower value) was 1, the normalized growth (locus YNR049C, strain mso1, stronger effect = lower value) was 1.01 and the normalized growth (locus YOR001W, strain rrp6, stronger effect = lower value) was 0.995. For the same compound, the normalized growth (locus YOR070C, strain gyp1, stronger effect = lower value) was 0.995, the normalized growth (locus YOR080W, strain dia2, stronger effect = lower value) was 1 and the normalized growth (locus YOR083W, strain WHI5, stronger effect = lower value) was 0.991. It also gave a normalized growth (locus YOR106W, strain vam3, stronger effect = lower value) of 0.997, a normalized growth (locus YOR231W, strain MKK1, stronger effect = lower value) of 0.981 and a normalized growth (locus YOR265W, strain rbl2, stronger effect = lower value) of 1. The normalized growth (locus YOR270C, strain vph1, stronger effect = lower value) was 1, the normalized growth (locus YOR290C, strain snf2, stronger effect = lower value) was 1 and the normalized growth (locus YPL051W, strain arl3, stronger effect = lower value) was 1.02. For the same compound, the normalized growth (locus YPL078C, strain atp4, stronger effect = lower value) was 1.01, the normalized growth (locus YPL106C, strain sse1, stronger effect = lower value) was 1.03 and the normalized growth (locus YPL240C, strain hsp82, stronger effect = lower value) was 1. It also gave a normalized growth (locus YPL256C, strain CLN2, stronger effect = lower value) of 0.989.
